Experimental data from PubChem BioAssay.
Activity calls are given as the source filed them.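 The calls were made as follows, unless noted: active = fluorescence slope after compound addition differing from the mean of all screened samples at 99.7% confidence, in either direction; inactive = the rest.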

How the values were obtained:
[1] = inhibitors of TNFa-induced NFkB p65 translocation, primary screen, imaging, HUVEC, MLSMR starter and 10KST1 sets (AID 438;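 active = inhibition above 20% together with a positive visual image hit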;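 also: compound added about 3h40 before a 20 min TNFalpha stimulation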;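 as to inhibition: signal is the nuclear over cytoplasmic p65 intensity ratio per well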); conditions: HUVEC TNFa-induced p65 nuclear translocation; cell count: measured here: nuclei count (cytotoxicity indicator), at 2.08 µM unless noted; inhibition: at 2 µM, stronger effect = higher value unless noted
[2] = inhibitors of mutant huntingtin aggregation, primary screen, imaging, exon1htt(103Q)mCFP cells, high-content imaging (AID 483;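 active = visual image review flags a hit and inhibition of aggregation exceeds 20%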;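 also: compound exposure lasted 3 days before fixation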;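 as to nuclei count: percent of the per-plate median nuclei count of sample wells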); conditions: exon1htt(103Q)mCFP cell line, aggregate imaging, at 2 µM; inhibition of aggregation: stronger effect = higher value; nuclei count: measured here: cell count, toxicity
[3] = inhibitors of E-selectin induction by TNFa, primary screen, imaging, HUVEC, immunofluorescence, MLSMR starter and 10KST1 sets (AID 487;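 active = visually confirmed hit in the image check and inhibition above 20%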;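 as to inhibition: signal is fraction of cell area covered by stained E-selectin grains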;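 as to nuclei count: 100% = median nuclei count of all wells on the same plate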); conditions: HUVEC TNFalpha-induced E-selectin immunofluorescence imaging, at 2 µM; inhibition: stronger effect = higher value; nuclei count: measured here: cell number, toxicity
[4] = target: Voltage-gated potassium channel subunit beta-2 (Rattus norvegicus) (UniProt P62483); experiment: KvBeta enzyme negative modulators, primary screen, biochemical, NADPH fluorescence (AID 622;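 active = fluorescence slope higher than the sample average by over 3 SD, cut at about -0.22 in these data, passing the limit was not always enough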;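 also: slope of raw intensity against log time taken from 70 to 1610 s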); conditions: recombinant KvBeta, 4-cyanobenzaldehyde reduction, at 10 µM, stronger effect = higher value
Voltage-gated potassium channel subunit beta-2 (Rattus norvegicus), sequence (P62483 whole entry, looked up): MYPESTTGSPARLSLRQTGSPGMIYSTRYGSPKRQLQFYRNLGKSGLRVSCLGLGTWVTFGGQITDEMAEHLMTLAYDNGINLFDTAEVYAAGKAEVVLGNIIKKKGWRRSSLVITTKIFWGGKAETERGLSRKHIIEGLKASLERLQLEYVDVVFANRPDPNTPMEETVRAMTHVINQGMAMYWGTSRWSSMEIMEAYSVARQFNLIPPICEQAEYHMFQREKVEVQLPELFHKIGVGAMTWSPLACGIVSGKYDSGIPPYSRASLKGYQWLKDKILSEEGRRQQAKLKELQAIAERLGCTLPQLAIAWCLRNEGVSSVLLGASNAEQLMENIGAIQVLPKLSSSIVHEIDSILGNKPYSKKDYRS

[5] = target: Voltage-gated potassium channel subunit beta-2 (Rattus norvegicus) (UniProt P62483); experiment: KvBeta positive modulators, primary screen, biochemical, NADPH fluorescence (AID 623;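 active = NADPH fluorescence slope more negative than the mean of all samples by about 3 SD, 99.7% confidence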;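 also: fluorescence intensity change per second fitted from 20 to 320 s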); conditions: Recombinant KvBeta, NADPH fluorescence decrease slope, 10 min; at 10 µM; stronger effect = lower value
[6] = target: Alpha-2C adrenergic receptor (Homo sapiens) (UniProt P18825); experiment: modulators of alpha2C/GIRK thallium flux, primary screen, cell-based, HEK293 alpha2C/GIRK1/2 (AID 624); conditions: thallium flux BTC fluorescence, at 10 µM, actives lie on both sides;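 also: slope of fluorescence ratio to pre-addition baseline per second over 15 to 24 s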
Alpha-2C adrenergic receptor (Homo sapiens), sequence (P18825 whole entry, looked up): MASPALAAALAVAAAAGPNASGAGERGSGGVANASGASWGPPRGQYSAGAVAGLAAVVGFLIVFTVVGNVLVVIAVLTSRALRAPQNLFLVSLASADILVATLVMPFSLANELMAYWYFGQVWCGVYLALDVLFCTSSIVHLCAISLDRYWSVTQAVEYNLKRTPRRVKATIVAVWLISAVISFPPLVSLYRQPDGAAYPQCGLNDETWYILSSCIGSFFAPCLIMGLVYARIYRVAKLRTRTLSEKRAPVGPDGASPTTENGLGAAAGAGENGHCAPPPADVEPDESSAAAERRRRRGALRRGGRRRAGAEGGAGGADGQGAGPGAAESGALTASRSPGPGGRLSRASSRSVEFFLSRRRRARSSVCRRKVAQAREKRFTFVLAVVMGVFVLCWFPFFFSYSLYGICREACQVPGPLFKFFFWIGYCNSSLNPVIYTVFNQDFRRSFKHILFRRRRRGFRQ

[7] = inhibitors of Sendai virus-induced IRF3 signaling, primary screen, TLR/RLR signaling modifier project, cell-based, Sendai virus stimulus, luciferase, 10K MLSCN set (AID 602276;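 active = inhibition at or above 50% at 10 µM; inactive = inhibition below 50%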;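 also: firefly luciferase from ISG56 promoter only with Renilla not read in this screen; 0% = Sendai virus plus DMSO and 100% = medium plus DMSO without virus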); conditions: HEK293 RL24 IRF3 luciferase reporter, at 10 µM, stronger effect = higher value
[8] = inhibitors of poly I:C-induced TLR3 signaling, primary screen, cell-based, poly I:C stimulus, luciferase, 10K MLSCN set (AID 602277;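 active = inhibition of the reporter signal at or above 50%; inactive = inhibition below 50%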); conditions: HEK293-TLR3 RL24 IRF3 luciferase reporter, at 10 µM, stronger effect = higher value

Structure (SMILES) | cell count [1] | inhibition [1] | inhibition of aggregation [2] | nuclei count [2] | inhibition [3] | nuclei count [3] | fluorescence slope [4] | NADPH fluorescence slope [5] | slope [6] | inhibition [7] | inhibition [8]
Cc1ccc(OCC(=O)NCCN2CCN(C(=O)COc3ccc(C)cc3)CC2)cc1 | 635 | -0.2% (inactive) | 9.1% (inactive) | 94.7% | -103% (inactive) | 103% | -0.611 (inactive) | -2.9e-05 (inactive) | 0.00522 (inactive) | -9.99% (inactive) | -18.3% (inactive)
CCn1c(C)c(C(=O)O)c2cc(OC)ccc21 | 617 | 3.5% (inactive) | 1.8% (inactive) | 96.3% | 11.4% (inactive) | 107% | -0.495 (inactive) | -2.5e-05 (inactive) | 0.00472 (inactive) | 14.5% (inactive) | 22.2% (inactive)
Cc1ccc(C)c(NC(=O)CSc2nnc([C@@H](N)Cc3c[nH]c4ccccc34)o2)c1 | 282 | 9.5% (inactive) | -6.6% (inactive) | 103% | -8.3% (inactive) | 92.8% | -0.428 (inactive) | -1.2e-05 (inactive) | 0.00513 (inactive) | 9.6% (inactive) | 24.2% (inactive)
Cc1cc(C)c(C(=O)CN2CCOCC2)c(C)c1 | 408 | 7.3% (inactive) | 7.9% (inactive) | 89.5% | -77.5% (inactive) | 115% | -0.419 (inactive) | -0.000154 (inactive) | 0.00628 (inactive) | 13.2% (inactive) | 24.8% (inactive)
O=C1OCCC1NC1=NCCC1 (centres undefined) | 571 | -9.6% (inactive) | -1.8% (inactive) | 106% | -16.4% (inactive) | 101% | -0.45 (inactive) | -5e-05 (inactive) | 0.00554 (inactive) | -0.849% (inactive) | 13.5% (inactive)
Cc1cccc(-n2c(O)c(C=NCCCN3CCOCC3)c(=O)[nH]c2=O)c1C | 710 | -3.5% (inactive) | 9.8% (inactive) | 96.5% | 26.7% (inactive) | 102% | -0.391 (inactive) | 2.3e-05 (inactive) | 0.00546 (inactive) | 0.794% (inactive) | 3.78% (inactive)
CCCNS(=O)(=O)c1ccc(OCC(=O)N2CCN(Cc3ccccc3)CC2)cc1 | 296 | -7.1% (inactive) | -5% (inactive) | 115% | -3.1% (inactive) | 110% | -0.476 (inactive) | -7e-05 (inactive) | 0.00533 (inactive) | -3.33% (inactive) | -4.45% (inactive)
CCOc1ccc(C2SCC(=O)Nc3c2c(=O)[nH]n3C2CCCCCC2)cc1 (centres undefined) | 286 | 23.8% (inactive) | 7.5% (inactive) | 88.4% | -14.2% (inactive) | 102% | -0.408 (inactive) | -2.7e-05 (inactive) | 0.00778 (inactive) | -12.2% (inactive) | 98.8% (active)
CCCCn1c(C)c(C(=O)OCC)c2c(CN3CCOCC3)c(O)ccc21 | 702 | 0.6% (inactive) | -0.7% (inactive) | 82.8% | -44.3% (inactive) | 100% | -0.373 (inactive) | -2.7e-05 (inactive) | 0.00475 (inactive) | 11.9% (inactive) | 19.2% (inactive)
CC1(C)Cc2c(sc3c2C(=O)NC(c2cccnc2)N3)CO1 (centres undefined) | 328 | 6.5% (inactive) | 6% (inactive) | 98.3% | 4.5% (inactive) | 106% | -0.584 (inactive) | -3.1e-05 (inactive) | 0.00356 (inactive) | 3.52% (inactive) | 5.63% (inactive)
CCCNC(=O)c1c(N)n(Cc2ccc3c(c2)OCO3)c2nc3ccccc3nc12 | 699 | -14.7% (inactive) | -5.3% (inactive) | 104% | -9.2% (inactive) | 107% | -0.559 (inactive) | -2.1e-05 (inactive) | 0.00324 (inactive) | 19.3% (inactive) | 24.3% (inactive)
N#Cc1ccccc1Cn1cc(C(=O)C2CC2)c2ccccc21 | 390 | -2.2% (inactive) | -0.9% (inactive) | 101% | -50.9% (inactive) | 107% | -0.447 (inactive) | -7.2e-05 (inactive) | 0.00467 (inactive) | 2.45% (inactive) | 19.3% (inactive)
O=C(CCCOc1ccc(Cl)cc1Cl)N1CCC2(CC1)OCCO2 | 751 | -20.4% (inactive) | -14.9% (inactive) | 114% | -51.1% (inactive) | 102% | -0.365 (inactive) | -4.9e-05 (inactive) | 0.0028 (inactive) | -4.5% (inactive) | -38.8% (inactive)
CCOc1ccc(-n2c(O)c(C=NCCN(CC)CC)c(=O)[nH]c2=O)cc1 | 411 | -1.5% (inactive) | -1.7% (inactive) | 89.3% | -87.3% (inactive) | 125% | -0.553 (inactive) | 1.2e-05 (inactive) | 0.00486 (inactive) | 0.257% (inactive) | 1.28% (inactive)
